Results published in PubChem BioAssay (NCATS).
Results filed as inconclusive are left out. Where a call stands in place of a potency, no number is given. Calls of active or inactive are those of the source. The call rests on the fitted dose curve; in most records, active means well fitted inhibition curve with a large enough effect; inconclusive means small, poorly fitted or top-dose-only effect; inactive means flat fitted curve, though single readings scatter.

experiment: BET inhibitor-based combinations targeting novel dependencies in MECOM-rearranged (r) AML: AML-194 cell line (AID 2202237; further: nearly all actives have a fitted effect of over 40% in size); details: AML-194 (MECOM-r AML) viability, CellTiter-Glo, 48 h; series mostly up to 46 µM
Excerpt: Ecotropic viral insertion site 1 (EVI1) is located on chromosome 3q26.2 as part of the MECOM (MDS and EVI1 complex) locus. Under normal hematopoiesis, EVI1 is a regulator of hematopoietic stem cell maintenance and self-renewal and EVI1 levels decrease as the cells differentiate. In approximately 5-10% of de novo acute myeloid leukemia (AML) EVI1 is aberrantly expressed, including Chromosomal inv(3)(q21;q26.2) or t(3;3)(q21;q26.2) alterations (MECOM-r) that account for about 50% of AML with EVI1 overexpression 31. AMLs with high levels of EVI1 have a poor prognosis and an overall survival time averaging between 10-14 months. EVI1 overexpression confers resistance in leukemia cells, highlighting the need to develop new targeted therapies for EVI1 overexpressing AMLs.
Here, we performed an unbiased chemical drug screening by evaluating the single agent activity of a collection of 2,480 oncology-focused, approved and investigational drugs (NCATS Mechanism Interrogation Plates, MIPE v5.0) against a panel of seven AML cell lines. These included four MECOM-r cell-lines (AML-191, AML-194, UCSD-AML1 and HNT-34) and three non-MECOM-r AMLs (MV4-11, OCI-AML3 and SET-2). Exploiting the mechanistic redundancy built in the library, we identified target-level sensitivities in MECOM-r AML cells and relative activity as compared to other AML subtypes.
A collection of 2480 mechanistically annotated dugs (MIPE v5.0) was used to screen four 3q26.2 rearranged AML cell lines and three non-3q26.2 rearranged AML cell lines. This library purposely exploits redundancy by including multiple inhibitors of key onco-targets, while simultaneously encompassing mechanistic diversity, targeting more than 800 distinct mechanisms of action. Briefly, cells were seeded in 5 uL of growth media using a Multidrop Combi dispenser into 1536 well white polystyrene tissue culture treated plates (Corning) at a density of 500cells/well. For each cell-line, for each of the 2480 drugs in MIPE v5.0 library, an 11-point dose curve was generated via a 1536 pin-tool. Plates were incubated for 48 hr at standard incubator conditions, covered by a stainless steel gasketed lid to prevent evaporation. Cell viability was determined by luminescence based, Cell Titer Glo assay (Promega). In detail, 3 uL of Cell Titer Glo were added to each well and plates were incubated at room temperature for 15 min with a stainless-steel lid in place. Luminescence readings were taken using a Viewlux (PerkinElmer) with a 2 s exposure time per plate. Compound dose-response curves were normalized to DMSO and empty well controls on each plate. Quantitative drug activity data from dose-response curves was determined utilizing area Under the Curve (AUC) and Z-transformed AUC (Z-AUC, a mean-centering transformation applied to each individual cell-line screened).
Potency means the concentration at half of the fitted maximal effect.

Row | SMILES | Potency
1 | COc1ccc(/C=C/C(=O)Nc2ccccc2C(=O)O)cc1OC | inactive
2 | Nc1cc(C(Cl)=C(Cl)Cl)c(S(N)(=O)=O)cc1S(N)(=O)=O | inactive
3 | COC(=O)Nc1nc2ccc(C(=O)c3cccs3)cc2[nH]1 | 332 nM (active)
4 | CCNC(=O)CCC/C=C\C[C@@H]1[C@@H](/C=C/C(O)CCc2ccccc2)[C@@H](O)C[C@@H]1O (stereo not given in full) | inactive
5 | NC12CC3CC(CC(C3)C1)C2 | inactive
6 | CC(C)c1cc(CNc2nc(Nc3cc(C4CC4)[nH]n3)cc(N3CCN(C)CC3)n2)on1 | 93.4 nM (active)
7 | CC(C)C[C@@H](N)[C@H](O)C(=O)N[C@H](C(=O)N[C@H](C(=O)N[C@@H](CC(=O)O)C(=O)O)C(C)C)C(C)C | inactive
8 | COC(=O)Nc1nc2ccc(C(=O)c3ccc(F)cc3)cc2[nH]1 | 332 nM (active)
9 | Cc1ccc(S(=O)(=O)Nc2nc3ccccc3nc2Nc2ccc3nsnc3c2)cc1 | inactive
10 | Cc1c(NC(=O)c2cc3c(s2)CCCC3)cccc1-c1cn(C)c(=O)c(Nc2ccc(C3C(=O)N(C)CCN3C)cc2)n1 (stereo not given) | inactive
11 | CC(NCCc1ccc(O)cc1)C(O)c1ccc(O)cc1 (stereo not given) | inactive
12 | C#CCN[C@@H]1CCc2ccccc21 | inactive
13 | CC#CCn1c(N2CCC[C@@H](N)C2)nc2c1c(=O)n(Cc1nc(C)c3ccccc3n1)c(=O)n2C | inactive
14 | O=C(O)CCn1c2c(c3ccccc31)C[C@H](NS(=O)(=O)c1ccc(F)cc1)CC2 | inactive
15 | CC(=O)O[C@]1(C(C)=O)CC[C@H]2[C@@H]3C=C(Cl)C4=CC(=O)[C@@H]5C[C@@H]5[C@]4(C)[C@H]3CC[C@@]21C | inactive
16 | COc1cc2c(cc1OC)C1CC(=O)C(CC(C)C)CN1CC2 (stereo not given) | inactive
17 | O=C(O)c1cc(O)c2c(c1)C(=O)c1cccc(O)c1C2=O | inactive
18 | Fc1ccc(CNc2ncnc3ccc(F)cc23)cc1 | inactive
19 | CCN(CC)Cc1ccc2cc(COC(=O)Nc3ccc(C(=O)NO)cc3)ccc2c1 | 934 nM (active)
20 | Cc1cc(Nc2cc(CN3CCOCC3)c3nc(C)c(Cc4ccc(Cl)cc4F)n3n2)n[nH]1 | 1480 nM (active)

Row | SMILES | Potency
21 | CC(C)Nc1cc(-c2c[nH]c(C(=O)N[C@H](CO)c3cccc(Cl)c3)c2)c(Cl)cn1 | 8330 nM (active)
22 | Cc1nc(-c2ccc(OCC(C)C)c(C#N)c2)sc1C(=O)O | inactive
23 | CCC(C)(C)C(=O)O[C@H]1C[C@@H](C)C=C2C=C[C@H](C)[C@H](CC[C@@H]3C[C@@H](O)CC(=O)O3)[C@H]21 | inactive
24 | NC(=O)c1ccc2[nH]ccc2c1 | inactive
25 | C=CC(=O)Nc1cccc(Nc2nc(Nc3ccc(Oc4ccnc(C(=O)NC)c4)cc3)ncc2F)c1 | 18600 nM (active)
26 | CC(C)[C@H](N)C(=O)OCCOCn1cnc2c(=O)[nH]c(N)nc21 | inactive
27 | Nc1cccc(-c2cc3c(Oc4cccc(O)c4)ncnc3[nH]2)c1 | 5900 nM (active)
28 | CCCN[C@H]1CCc2nc(N)sc2C1 | inactive
29 | Clc1cc2c(NC3CCCC3)nnc(-c3ccncc3)c2cc1Cl | inactive
30 | Cc1cc(=O)oc2cc(O)ccc12 | inactive
31 | NC(=O)c1ccc2nc(-c3ccc(Oc4ccc(Cl)cc4)cc3)[nH]c2c1 | inactive
32 | COc1ccc(-n2c(SCCCN3C(=O)c4cccc5cccc(c45)C3=O)nnc2-c2ccncc2)cc1 | inactive
33 | O=C1c2c(O)ccc(O)c2C(=O)c2c(NCCNCCO)ccc(NCCNCCO)c21 | 372 nM (active)
34 | CN1CCN(c2cc(C(=O)Nc3ccc4c(c3)-c3c(c(C(N)=O)nn3-c3ccc(F)cc3)CC4)c(Cl)cn2)CC1 | 8330 nM (active)
35 | NC(=O)Nc1cc(-c2ccc(CN3CCOCC3)cc2)sc1C(N)=O | 742 nM (active)
36 | Fc1ccc(-c2nc(-c3ccccc3F)[nH]c2-c2ccncc2)cc1 | inactive
37 | O=C(O)[C@@H](c1ccc(OCc2ccc3ccccc3n2)cc1)C1CCCC1 | inactive
38 | Nc1nc2c(c(=O)[nH]1)N(C=O)[C@H](CNc1ccc(C(=O)N[C@@H](CCC(=O)O)C(=O)O)cc1)CN2 | inactive
39 | NC(=O)c1ccc(N(C(N)=O)c2c(F)cccc2F)nc1-c1ccc(F)cc1F | inactive
40 | CCCCOc1c(C(=O)c2c(F)cc(C)cc2F)cnc2n[nH]cc12 | 3720 nM (active)
